# Sampled rows, rich in hits. Any-hit rate of the full collection: about 11%.
# SW480 rerep: A quantitative high throughput screen for small molecules that induce DNA re-replication in SW480 colon adenocarcinoma cells; SW480 DNA re-replication, Hoechst DNA content imaging, 48 h; Potency, µM (top dose mostly 46.1 µM), inactives show at the top dose re-replication activation, most hits filed as activators; 340,000 tested, 1.8% active; further: potency means the concentration at half of the fitted maximal effect; % of control where 0% means no effect; nearly all actives have a fitted effect of over 55% in size
#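 250 cells/well; 23 nL cpd via pin tool; 48 hr, 37 C, 5% CO2; Hoechst 40 min; imager read of total nuclear intensity, ex 405/em 500-530 nm.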
# Gal4-VP16 FLuc: VP16 counterscreen qHTS for inhibitors of ROR gamma transcriptional activity | Drosophila S2 Gal4-VP16 UAS-luciferase, luminescence, 20 h | Potency, µM (doses to about 53.6 µM), inactives show at the top dose activity, negative = inhibition, hits mostly inhibitors | 310,000 tested, 3.5% active;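 further: Gal4-VP16 expression switched on by copper sulfate through the metallothionein promoter; potency means the concentration at half of the fitted maximal effect; on the % scale 0 is the no-effect control and ±100 the full control effect; nearly all actives have a fitted effect of over 50% in size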
# RORg inh: qHTS for inhibitors of ROR gamma transcriptional activity. 310,000 tested, 5.4% active. Drosophila S2 Gal4-RORgamma UAS-luciferase reporter, 20 h. Potency, µM (top dose mostly 53.6 µM), for the others: at the highest dose activity change, negative = inhibition, most hits filed as inhibitors. AID 2551, 2010; further: potency means the concentration at half of the fitted maximal effect; on the % scale 0 is the no-effect control and ±100 the full control effect; nearly all actives have a fitted effect of over 60% in size
# Target sequence (P51450 whole entry, looked up, the tested form may be a part): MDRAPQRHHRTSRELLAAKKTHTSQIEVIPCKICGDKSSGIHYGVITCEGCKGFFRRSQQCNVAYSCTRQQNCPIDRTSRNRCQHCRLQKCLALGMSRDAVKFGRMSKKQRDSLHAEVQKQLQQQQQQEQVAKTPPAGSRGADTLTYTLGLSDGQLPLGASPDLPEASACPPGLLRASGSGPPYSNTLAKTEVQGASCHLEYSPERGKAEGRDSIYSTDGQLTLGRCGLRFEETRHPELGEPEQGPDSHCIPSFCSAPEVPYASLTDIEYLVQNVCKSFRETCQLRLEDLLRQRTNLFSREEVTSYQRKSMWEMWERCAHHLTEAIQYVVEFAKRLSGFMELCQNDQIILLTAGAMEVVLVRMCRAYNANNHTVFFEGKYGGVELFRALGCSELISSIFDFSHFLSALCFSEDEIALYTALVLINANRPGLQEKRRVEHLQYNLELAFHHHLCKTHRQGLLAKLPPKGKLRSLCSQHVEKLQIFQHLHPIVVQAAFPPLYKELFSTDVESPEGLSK
#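 Using a luciferase readout, inhibitors were identified by reduced reporter activity in Drosophila cells coexpressing a copper-inducible Gal4–ROR gamma fusion and UAS-driven Photinus luciferase, incubated 20 hr after 700 uM copper sulfate.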
# MCF10A rereplic: A quantitative high throughput screen for small molecules that induce DNA re-replication in MCF 10a normal breast cells; MCF 10A DNA re-replication, Hoechst nuclear intensity, 48 h; Potency, µM (doses to about 46.1 µM), inactives show at the highest dose activity, positive = re-replication, actives largely listed as activators; AID 624296, 2012; 350,000 tested, 2.9% active; further: potency means the concentration at half of the fitted maximal effect; % of control where 0% means no effect; nearly all actives have a fitted effect of over 50% in size
# IL-1B inflam inh: qHTS for Inhibitors of Inflammasome Signaling: IL-1-beta AlphaLISA Primary Screen; THP-1 LPS/ATP IL-1B secretion, AlphaLISA, 16 h; hits give low values; activity change, % at 57.5 µM; 360,000 tested, 4.7% active; AID 743279, 2014; in the data active means activity change below about -50%; inconclusive means mostly about -30% to -49%; further: on the % scale 0 is the no-effect control and ±100 the full control effect
#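 Secreted IL-1B measured by AlphaLISA bead assay after 16 h compound exposure of THP-1 cells; compounds (final up to 57.5 uM) added 1 h before LPS (250 ng/mL) and ATP (1.25 mM) stimulation; lower signal means less secretion.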
# Starred values were filed as active, the others as inactive; ? = inconclusive; nt = no result shown; [ ] = remark or other dose. Unless noted, the call rests on the fitted dose curve; in most records, active means well fitted curve in the direction sought with a large enough effect; inconclusive means small, poorly fitted or top-dose-only effect, or another doubt; inactive means no such curve, though single readings can be large; an effect the other way counts as inactive or inconclusive.
SMILES,SW480 rerep,Gal4-VP16 FLuc,RORg inh,MCF10A rereplic,IL-1B inflam inh
Oc1cccc(NC(=S)N=Nc2c(O)[nH]c3ccc(Br)cc23)c1,-9.1%,-7.5%,-40.5%,-21.2%,-5.5
Nc1c(Cl)ncnc1N/N=C/c1ccc(O)cc1,-2.9%,12.6µM*,10µM*,1.7%,0.0
O=C(COC(=O)/C=C/c1cccc(F)c1)NC1CCCCC1,nt,nt,nt,nt,-0.3
O=C(Nc1cc(S(=O)(=O)N2CCOCC2)ccc1Cl)c1cc([N+](=O)[O-])ccc1Cl,11.6µM*,nt,nt,81.4%,-97.4*
O=C(/C=C/c1ccccc1)N1CCN(c2c(Cl)cccc2[N+](=O)[O-])CC1,25.8%,-5.5%,?,25.9µM*,?
CC(OC(=O)c1oc2ccccc2c1CSC1CCCCC1)C(=O)NC(N)=O (configuration not stated),2.7%,-21.8%,?,?,47.7
CC1(c2ccc(OCC#N)cc2)C=C(c2ccc(OCC#N)cc2)n2nc(C(F)(F)F)nc2N1 (configuration not stated),?,-10.8%,?,18.4µM*,-85.9*
Cc1nc(NC(=O)c2cccc(-c3cc4ccccc4oc3=O)c2)ccc1Br,-1.5%,?,-4.8%,20.6µM*,-3.3
CC/C(=N\NC(=S)Nc1ccc(OC)cc1)c1ccc(OC(F)F)cc1,?,?,12.6µM*,?,17.5
Cc1ccc(N(C(=O)CNC(=O)c2ccco2)C(C(=O)NC2CCCCC2)c2cccnc2)cc1C (configuration not stated),-7.6%,-2.2%,-3.7%,-7.7%,-12.9
CC[C@@H](C)[C@@H]1CN([C@@H](CN2CCC[C@H]2CN2C(N)=NC[C@H]2CC(C)C)C(C)C)C(=N)N1CCc1ccc(Cl)c(Cl)c1,-14.8%,nt,nt,?,-59.7*
c1ccc2c(-c3c[nH]c4ccccc34)c3ccccc3nc2c1,?,-13.9%,-17.5%,8.2µM*,-18.5
CC(=O)c1cccc(Nc2c3c(nc4ccccc24)CCC3)c1,5.8µM*,1.2%,-24.5%,?,68.5
COc1ccc(NC(=O)C(CC(=O)O)Cc2ccc(Cl)cc2)cc1 (configuration not stated),-0.6%,-2.3%,-2.0%,-0.5%,68.5
Fc1ccc(/C=N/Nc2nccnc2Cl)cc1,-2.0%,1.2%,-5.2%,5.4%,?
O=S(=O)(c1ccc(SCc2ccccc2F)nc1)N1CCCC1,5.2%,nt,nt,0.0%,10.1
COc1cc(CN2CCN(c3cccc(Cl)c3)CC2)cc(OC)c1OC,16.4µM*,-14.8%,-28.6%,16.4µM*,33.6
COc1cc(C=C2C(=O)C=CC2=O)ccc1O,nt,nt,nt,nt,-112.9*
CCc1cccc(CC)c1NC(=O)CN1C2CCCC1CC(NC(=O)Nc1cccc(OC)c1)C2 (configuration not stated),8.8%,7.1%,22.5%,11.7%,?
COc1ccc(-c2nc3ccccc3s2)cc1,-1.1%,?,8.91µM*,-2.4%,34.2
CCN1CCCC1CN(Cc1cc2ccc(C)cc2[nH]c1=O)C(=S)Nc1cccc(OC)c1 (configuration not stated),?,-18.9%,-34.8%,14.8%,-77.0*
CCCc1cc2c(=O)c(-c3ccc4c(c3)OCCO4)c(C)oc2cc1OS(C)(=O)=O,2.5%,-27.2%,-8.5%,21.5%,-10.9
CC(C)(C)C1CCc2c(C(=O)NNC(=O)/C=C/C(=O)O)csc2C1 (configuration not stated),-0.3%,14.1µM*,?,?,-20.0
S=C(NCC1CCCO1)NC12CC3CC(CC(C3)C1)C2 (configuration not stated),1.7%,5.01µM*,0.631µM*,2.0%,44.7
COc1ccc(-n2cccc2C=O)cc1,-3.6%,6.1%,-4.7%[10 µM],-5.3%,-5.3
Cc1nn(-c2ccccc2)cc1C(=S)Nc1ccccc1,4.5%,10.0%,11.2µM*,11.9%,?
Cc1ccccc1NC(=O)c1cc(S(=O)(=O)N2CCOCC2)cn1C,-18.0%,1.1%,3.8%,1.2%,-2.6
